KCC2 mod: modulators of human KCC2 chloride dependent transport; Q9H2X9; KCC2 cells, thallium flux FluoZin-2 fluorescence; B-score of Tl+ flux slope (higher = more flux/activation; lower = inhibition) at 10 µM; actives 2.2% (n = 190,000);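 active = thallium flux slope and its plate-corrected score both differing from the plate sample mean at a set confidence after two filtering rounds, in either direction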;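 also: slope of fluorescence scaled to starting intensity during 10 to 20 s after thallium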
Target sequence (Q9H2X9 whole entry, looked up): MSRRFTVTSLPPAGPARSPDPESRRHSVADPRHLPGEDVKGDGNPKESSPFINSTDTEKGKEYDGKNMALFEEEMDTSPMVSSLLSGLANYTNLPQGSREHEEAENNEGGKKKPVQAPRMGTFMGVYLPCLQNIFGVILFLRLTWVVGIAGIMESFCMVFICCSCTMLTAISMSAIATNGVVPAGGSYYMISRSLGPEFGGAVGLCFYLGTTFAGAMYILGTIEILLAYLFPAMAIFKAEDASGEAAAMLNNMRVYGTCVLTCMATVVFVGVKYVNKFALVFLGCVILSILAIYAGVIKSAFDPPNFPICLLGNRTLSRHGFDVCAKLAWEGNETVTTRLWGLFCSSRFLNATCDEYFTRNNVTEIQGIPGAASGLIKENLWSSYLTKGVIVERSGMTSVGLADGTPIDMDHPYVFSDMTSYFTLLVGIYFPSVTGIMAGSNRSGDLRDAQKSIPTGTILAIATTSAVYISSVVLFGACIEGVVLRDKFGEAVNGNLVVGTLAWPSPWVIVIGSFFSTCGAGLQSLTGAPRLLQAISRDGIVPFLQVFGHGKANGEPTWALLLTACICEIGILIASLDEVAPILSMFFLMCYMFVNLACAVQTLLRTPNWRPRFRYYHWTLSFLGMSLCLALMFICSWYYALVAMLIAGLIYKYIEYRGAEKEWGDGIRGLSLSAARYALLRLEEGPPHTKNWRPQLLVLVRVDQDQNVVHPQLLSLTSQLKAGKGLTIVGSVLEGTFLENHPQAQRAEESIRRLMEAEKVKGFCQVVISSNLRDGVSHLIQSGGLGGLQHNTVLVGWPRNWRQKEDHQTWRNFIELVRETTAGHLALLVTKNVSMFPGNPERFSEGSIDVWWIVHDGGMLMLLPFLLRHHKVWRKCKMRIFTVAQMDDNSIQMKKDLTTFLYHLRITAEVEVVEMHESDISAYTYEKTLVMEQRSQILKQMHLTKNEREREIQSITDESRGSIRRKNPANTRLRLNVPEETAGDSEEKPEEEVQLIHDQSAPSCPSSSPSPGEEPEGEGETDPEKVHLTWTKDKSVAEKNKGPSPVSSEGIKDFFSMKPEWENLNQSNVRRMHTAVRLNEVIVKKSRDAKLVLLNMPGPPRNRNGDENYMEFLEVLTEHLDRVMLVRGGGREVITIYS
H9c2 protect: protects H9c2 cardiomyocytes from peroxide injury | H2O2 injury protection, ATPLite, 2 h | protection from H2O2 cell death, % at 20 µM | actives 0.63% (n = 360,000) | AID 588492;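 active = compounds giving at least 50% protection of heart cells from peroxide-induced death in the single-dose screen, raw or plate-pattern-corrected value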;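 also: 0% = DMSO wells with peroxide and 100% = DMSO wells without peroxide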
Calb FLC: C. albicans growth modulation with fluconazole. C. albicans CaCi-2 (fluconazole-resistant clinical isolate) + fluconazole, Alamar Blue growth, 48 h. growth inhibition, % (test concentration not listed). actives 0.57% (n = 300,000);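 active = growth inhibition above about 58% in most replicates, limit read from the data, passing the limit was not always enough; inconclusive = exactly half the replicates above a set limit; inactive = most replicates below a set limit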;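 also: all wells also contain fluconazole at 8 µg/ml as a sub-toxic cotreatment; 0% = median of DMSO wells and 100% = median of geldanamycin control wells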
Efflux pump inh: blocks antifungal efflux pumps in multiplex yeast assay. actives 0.44% (n = 330,000). S. cerevisiae Candida pump triplex, Nile Red efflux. AID 485275. inhibition, % at 10 µM;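 active = plate passing quality check with inhibition over a set limit, or well fluorescence over plate mean plus 4 SD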;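 also: Nile Red retained in pooled yeast measured as flow cytometry median fluorescence; 0% = buffer negative control and 100% = Enniatin B positive control; higher means more Nile Red kept so more efflux inhibition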
PHOSPHO1 inh: blocks human PHOSPHO1 phosphatase activity; recombinant PHOSPHO1, absorbance phosphatase assay; AID 1565; Q8TCT1; inhibition, % at 13.3 µM; actives 1.1% (n = 290,000); in the data active = inhibition above about 60%
KCC2 secondary: KCC2 (human) modulation, secondary assay; shares compounds with KCC2 mod; HEK293-KCC2, thallium flux, FluoZin2 fluorescence; hits give high values; normalised thallium flux (F/F0 slope) at 10 µM; actives 15% (n = 3,700); AID 1713;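 active = thallium flux slope above the same plate's solvent-only control mean plus 3 SD; inconclusive = the two replicate wells disagree; inactive = no significant difference from solvent-only control wells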
KCC2 bumet counter: thallium flux despite bumetanide block in KCC2 cells, secondary assay 3. shares compounds with KCC2 mod. HEK293-KCC2 + bumetanide/ouabain, thallium flux FluoZin2; hits give high values. normalized thallium flux at 10 µM. actives 49% (n = 3,700);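 active = thallium entry rate above the same plate's blocked-transporter control wells by more than 3 SD; inconclusive = the two repeat wells disagree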;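 also: raw slope of fluorescence over initial fluorescence between 10 and 20 s after thallium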
KCC2 secondary2: KCC2 (human) modulation, second secondary assay. HEK293-KCC2, thallium flux FluoZin2 fluorescence; actives lie on both sides; F/F0 rise rate, 10–20 s post-thallium. normalized thallium flux at 10 µM. actives 23% (n = 3,700). shares compounds with KCC2 mod;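 active = thallium flux slope more than 3 SD above or below the plate's solvent-only control mean, mostly below; inconclusive = the two repeat wells disagreed; inactive = no significant shift from solvent-only controls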;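 also: raw slope with 0.1% DMSO as baseline and bumetanide as block control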
HEK counter1: parental HEK flux effect, counter-screen | actives 46% (n = 3,700) | HEK293 parental cells, thallium flux FluoZin2, ouabain; baseline-ratio fluorescence slope, 10–20 s after thallium | shares compounds with KCC2 mod | thallium flux rate (normalised fluorescence) at 10 µM;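 active = thallium flux rate significantly above the same plate's solvent-only control wells, beyond their mean plus 3 SD; inconclusive = the two replicate wells gave conflicting results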
KCC2 retest ouab: KCC2 (human) modulation, ouabain retest | shares compounds with KCC2 mod | HEK293-KCC2, thallium flux FluoZin2 fluorescence; bidirectional: low = inhibitor, high = activator | raw Tl+ flux slope (below DMSO = inhibition, above = activation) at 10 µM | actives 48% (n = 3,700) | AID 1717;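 active = thallium flux slope beyond 3 SD from same-plate DMSO control mean in most replicates, usually higher, sometimes lower; inconclusive = repeat tests gave conflicting results; inactive = no significant difference from controls in most replicates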;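 also: slope of initial-normalized fluorescence between seconds 10 and 20 after thallium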
HEK counter2: counter-screen for KCC2 modulators: effect in parental HEK293 cells | thallium flux FluoZin-2 fluorescence slope | thallium flux slope at 10 µM | shares compounds with KCC2 mod | actives 33% (n = 3,700);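 active = thallium flux slope above the same plate's solvent-control mean plus 3 SD in both duplicate wells; inconclusive = duplicate wells that disagreed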;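 also: run without ouabain in cells lacking the KCC2 cotransporter; slope of fluorescence scaled to its starting value between 10 and 20 s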
The depositor's hits bear a star; ? = inconclusive; / = no result shown. The list is not random: actives were taken first. Their share in the collection is about 3.3%.

SMILES	KCC2 mod	H9c2 protect	Calb FLC	Efflux pump inh	PHOSPHO1 inh	KCC2 secondary	KCC2 bumet counter	KCC2 secondary2	HEK counter1	KCC2 retest ouab	HEK counter2
c1ccc(-n2cnc3cc(NCc4ccncc4)ccc32)cc1	-4.37*	-5.5	3.4	0.0	36.3	0.00559	0.00451	0.0249*	0.00738	?	0.00951
Cc1ccc(C)c(SCC(=O)Nc2nnc(-c3ccccc3)o2)c1	15.6*	13.1	80.8*	0.2	31.0	0.0187*	0.0566*	0.0368	0.0383*	0.0463*	0.0139*
CC(C)NCC(O)c1cc(O)cc(O)c1 (centres undefined)	-2.77*	9.0	/	-0.1	8.5	0.00694	0.00594*	0.0287	?	0.0177	0.0117
CN(c1ccccc1)S(=O)(=O)c1cc(C(=O)NCc2ccco2)ccc1Cl	/	-1.3	/	/	/	/	/	/	/	/	/
O=C(Nc1nc2c(s1)CN(Cc1ccccc1)CC2)c1cccc(S(=O)(=O)N2CCc3ccccc32)c1	3.42*	5.9	4.9	0.6	6.1	0.00453*	0.0015*	0.0207*	0.00509*	0.0126*	0.00789*
COC(=O)Cn1cnc2c(nnn2-c2ccc(OC)cc2)c1=O	/	-3.8	-3.3	-0.1	19.9	/	/	/	/	/	/
C/C(=N\NC(=S)Nc1ccc(F)cc1)C1CC1	8.39*	-0.9	?	0.0	-26.6	0.00754	0.0236*	0.0362	0.0181*	0.0277*	0.0217*
CCN(CC(=O)Nc1ccccc1C(F)(F)F)C(=O)CCOc1ccc(C)cc1	/	-1.8	-4.4	-0.1	/	/	/	/	/	/	/
COc1ccc(CN(Cc2ccccn2)C(=O)CN2C(=O)COc3ccccc32)cc1	-2.77*	-0.7	15.5	0.0	11.8	0.00693	0.00447	0.0241*	0.00752	0.0167*	0.00997
Cc1cc(C)n(-c2nc(NCCCN(C)C)c3c4c(sc3n2)CCCC4)n1	1.49	-8.8	50.0	-0.2	23.9	/	/	/	/	/	/
CC(C)CC(N)c1csc(NC(=O)Nc2ccccc2C(C)C)n1 (centres undefined)	/	-2.8	/	/	/	/	/	/	/	/	/
COc1ccccc1-c1nn(Cc2ccccc2)cc1C(=O)NCC(c1ccco1)N1CCCC1 (centres undefined)	/	-9.3	/	-0.2	/	/	/	/	/	/	/
NC(=S)NNC(=O)c1cccc(Cl)c1	5.63*	8.0	-16.9	0.0	8.1	?	?	0.0316	0.0101*	0.0186	?
N#C/C(=C(/O)COC(=O)c1ccccc1O)c1nc2ccccc2s1	-5.13*	-21.6	83.3*	-0.2	37.8	0.0063	0.00741	0.0287	0.0065	0.016*	0.00902
CCCNC(=O)C1(C)CCCN(Cc2ccccc2Cl)C1 (centres undefined)	/	2.4	/	/	/	/	/	/	/	/	/
COc1ccc(-n2cnnc2SCC(=O)Nc2cc(S(=O)(=O)N3CCCCC3)ccc2C)cc1	-4.43*	-5.5	2.0	0.2	-5.1	0.00896	0.00568	0.0261*	0.00425	0.0137*	0.0115
Cc1occc1-c1nnc(SCC(=O)N2CCOCC2)n1Cc1ccco1	6.41*	6.4	0.0	-0.1	14.4	0.00924	0.00619	0.0355	0.00797	0.0218	0.0104
Cc1c(O)c(CN2CCCCC2)cc2c3c(c(=O)oc12)CCC3	0.025	5.8	32.7	0.1	15.8	/	/	/	/	/	/
COc1cc(/C=C/c2ccc3c(Br)cc(Br)c(O)c3n2)ccc1O	7.52*	41.0	-1.2	-0.5	31.6	0.0107	0.0126*	0.0347	0.00906*	0.0232	0.0102
Oc1ccccc1C(Nc1nccs1)c1ccc2cccnc2c1O (centres undefined)	5.02*	32.1	94.5*	0.4	26.6	0.00891	0.0152*	0.029	0.00861*	?	0.00966
Cc1ccc(NC(=S)NNC(=O)c2ccc(N3CCOCC3)c([N+](=O)[O-])c2)cc1Cl	-2.77	3.5	0.9	0.0	8.5	/	/	/	/	/	/
COc1ccc(C(C)=O)cc1CC(=O)Nc1cccc(S(=O)(=O)N2CCOCC2)c1	/	19.6	/	0.0	/	/	/	/	/	/	/
Cc1cccc(NC(=S)NNc2ncc(C(F)(F)F)cc2Cl)c1	15.8*	-4.1	?	0.3	-10.5	0.0112	0.118*	0.0323	0.0272*	0.0546*	0.0139*
Cc1c(N2C(=O)/C(=C/c3ccccc3)SC2=S)c(=O)n(-c2ccccc2)n1C	-7.63*	0.2	-4.5	-0.2	13.4	0.00687	?	0.0271*	0.008	0.0144*	?
Cc1ccc(-n2c(C)cc(-c3csc(N)n3)c2C)cc1	-3.19*	-6.7	7.0	-0.3	-5.7	0.0086	0.00625	0.0355	?	0.0194	0.0116
SMILES	KCC2 mod	H9c2 protect	Calb FLC	Efflux pump inh	PHOSPHO1 inh	KCC2 secondary	KCC2 bumet counter	KCC2 secondary2	HEK counter1	KCC2 retest ouab	HEK counter2
CCOc1ccccc1C(=O)NC1CC2CCCC(C1)N2Cc1nnnn1Cc1ccco1 (centres undefined)	-4.02*	9.1	3.6	0.1	5.6	0.00621	0.00537	0.0311	0.00593	?	0.0095
Cc1ccc(SC/C(O)=C(\C#N)c2nc3ccccc3n2C)cc1	1.81	-1.5	-0.2	0.0	27.6	/	/	/	/	/	/
O=C(NNC(=O)c1sccc1-n1cccc1)c1ccc(F)cc1	/	-0.1	-32.4	0.2	20.0	0.0115	0.0166*	0.0345	?	0.0255*	0.0115
O=C(NC(=S)Nc1ccccc1[N+](=O)[O-])c1ccco1	25.4*	-3.5	18.2	0.1	-9.8	0.0171*	0.077*	0.0377	0.0321*	0.0645*	0.0161*
COc1ccc(Nc2cc(C)c3ccc(O)cc3n2)cc1	-2.81	-11.2	-6.0	0.1	27.4	0.00787	0.00547	0.0325	?	0.0232	0.0101
COc1ccc(CC(NC(C)=O)C(=O)NC2CCN(C(=O)Nc3ccccc3C)CC2)cc1OC (centres undefined)	/	4.0	-2.3	0.0	49.4	/	/	/	/	/	/
Cc1cc(C)n(-c2ccc(Oc3ccccc3)c(S(=O)(=O)O)c2)n1	1.04	2.1	-3.8	0.3	-3.0	/	/	/	/	/	/
CCOC(=O)c1cnc(-c2cccc(OC)c2)[nH]c1=O	/	-0.8	41.6	-0.1	7.0	0.00675	?	0.0338	0.00825	0.0194	0.0112
Cc1ccc2nc(COC(=O)c3cnccn3)cc(=O)n2c1	/	8.6	/	0.2	/	/	/	/	/	/	/
CCc1nc2ccc(C(=O)NCCc3c[nH]c4ccccc34)cn2c1N(C)CCCc1ccccc1	/	6.4	/	/	/	/	/	/	/	/	/
Cc1ccc(-n2[nH]c3c4c(ccc3c2=O)C(=O)c2ccccc2C4=O)cc1	0.173	-8.6	-8.5	-0.5	-4.0	/	/	/	/	/	/

Bioassay records: PubChem, several laboratories
